The source made the active and inactive calls. The rule behind the calls is not given here.
The molecules below were run against Estrogen receptor (Homo sapiens) (UniProt P03372) (assay: displacement of fluorescent estrogen from ERalpha – cell-based, Cos7 ERalpha-GFP, flow cytometry, primary screen (AID 1211;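 note: 0% = DMSO vehicle wells and 100% = no E2-Alexa633 signal left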)). Conditions: fluorescent ligand competition, at 10 µM, stronger effect = higher value.
Estrogen receptor (Homo sapiens), sequence (P03372 whole entry, looked up): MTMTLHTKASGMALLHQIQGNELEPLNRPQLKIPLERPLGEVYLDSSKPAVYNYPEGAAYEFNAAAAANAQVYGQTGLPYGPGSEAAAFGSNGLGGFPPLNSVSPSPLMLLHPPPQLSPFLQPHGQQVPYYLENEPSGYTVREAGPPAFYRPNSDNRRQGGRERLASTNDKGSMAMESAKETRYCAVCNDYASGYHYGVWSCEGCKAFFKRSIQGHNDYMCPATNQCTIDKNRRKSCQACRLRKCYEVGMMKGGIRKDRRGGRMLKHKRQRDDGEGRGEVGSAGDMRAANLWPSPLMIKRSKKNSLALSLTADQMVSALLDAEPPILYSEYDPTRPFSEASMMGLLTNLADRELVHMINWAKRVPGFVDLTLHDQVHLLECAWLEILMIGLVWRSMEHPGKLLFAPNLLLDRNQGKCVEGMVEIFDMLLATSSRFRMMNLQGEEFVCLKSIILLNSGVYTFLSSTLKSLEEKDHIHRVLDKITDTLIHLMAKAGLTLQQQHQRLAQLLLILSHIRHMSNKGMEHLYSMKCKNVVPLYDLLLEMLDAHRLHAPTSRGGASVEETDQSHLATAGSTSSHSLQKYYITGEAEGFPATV

Compound	inhibition of ligand binding
COc1nc(-c2ccc(Cl)cc2)ccc1-c1noc(-c2ccco2)n1	57% (inactive)
O=C(Cc1cn2ccsc2n1)OCc1nc2ccccc2s1	26% (inactive)
Oc1ccccc1N=Nc1nc(-c2ccccc2)c(-c2ccccc2)[nH]1	52% (inactive)
CCN(c1ccccc1)S(=O)(=O)c1cc(C(=O)O)ccc1C	7% (inactive)
Cc1ccc(/C=c2\sc3nc(-c4ccco4)nn3c2=O)o1	37% (inactive)
C=C(C)CNC(=S)NNC(=O)CCn1c2cc(Cl)ccc2c2ccc(Cl)cc21	60% (inactive)
C[C@@H]1O[C@@H](Oc2c(-c3cc(O)c(O)c(O)c3)oc3cc(O)cc(O)c3c2=O)[C@H](O)[C@H](O)[C@H]1O	52% (inactive)
COc1ccc(C2=NN(C(=O)c3cccnc3)C(c3ccccc3)C2)cc1 (configuration not stated)	37% (inactive)
O=C(Cc1cccs1)Nc1ccc(-c2nnn(CC(=O)N3CCOCC3)n2)cc1	15% (inactive)
CCCNCC1COc2ccccc2O1 (configuration not stated)	2% (inactive)
COc1cc(NC(=O)c2cccs2)c(C(=O)OCC(=O)NCc2ccco2)cc1OC	22% (inactive)
Cc1c2cc(O)c(=O)cc-2oc2cc(O)c(O)cc12	31% (inactive)
COC(=O)c1c(NC(=O)Cc2cccs2)sc2c1CCCC2	57% (active)
Cc1ccc2c(c1)c(=O)c1c3n2CCN(C(=O)CCl)C3CC1 (configuration not stated)	21% (inactive)
O=C(OC1CCCCC1)c1ccc2c(c1)C1C=CCC1C(C(=O)O)N2 (configuration not stated)	42% (inactive)
COc1cccc(-c2nnc(NC(=O)Cc3cccs3)s2)c1	52% (inactive)
O=C(Nc1nc(-c2ccc(S(=O)(=O)N3CCOCC3)cc2)cs1)c1ccccc1	48% (inactive)
COc1cc(C(=O)Nc2nnc(-c3sccc3C)s2)cc(OC)c1OC	2% (active)
CC1(C)N=C(N)N=C(N)N1c1ccc(C(=O)O)cc1	35% (inactive)
COc1ccc2cc3c(N)nn(C(=O)Cc4ccc(Cl)cc4)c3nc2c1	18% (inactive)
Cc1cc(-c2nnc3sc(-c4ccc(Cl)cc4Cl)nn23)n[nH]1	27% (inactive)
CCC1(C)NC(=O)N(CC(=O)Nc2sc3c(c2C(N)=O)CCC3)C1=O (configuration not stated)	15% (inactive)
Cn1c(-c2ccc(N)cc2)nc2ccccc21	23% (inactive)

Same assay, conditions: fluorescent ligand competition, binding inhibition, at 0.1 µM, stronger effect = higher value

Compound	inhibition of ligand binding [%]
Nc1c(Cl)cc(Cl)cc1C(=O)OCC(=O)NC1CC1	13
Cc1ccc(C(=O)NCC(=O)OCC(=O)c2c(N)n(C)c(=O)n(C)c2=O)s1	5
COC(=O)c1cnn2c(C(F)(F)F)cc(-c3ccco3)nc12	32
Cc1ccccc1NC(=O)CSc1nnc(-c2ccco2)c(-c2ccco2)n1	66
CN(C)NC(=S)Nc1ccc2nc(-c3ccccn3)c(-c3ccccn3)nc2c1	4
Oc1ccccc1-c1nnc(SCCN2CCOCC2)n1Cc1ccccc1	44
O=C(/C=C/c1ccc(O)cc1)c1ccc(O)cc1O	18
O=C(O)c1ccc(Cl)c2c1C1C=CCC1C(c1ccccn1)N2 (configuration not stated)	10
O=C1C2C3C=CC(C3)C2C(=O)N1c1cccc2cccnc12 (configuration not stated)	57
C/C=C/COC(=O)c1[nH]c2c(c1C)C(=O)CC(c1ccco1)C2 (configuration not stated)	27
Cc1ccc(-c2nn(-c3ccccc3)cc2/C=N/NC(=O)c2ccc(Br)o2)cc1	49
COc1ccc(C2Nc3ccccc3C(=O)N2c2ccccc2)cc1CSc1ccccn1 (configuration not stated)	17
Cc1cccc2cc(C(c3nnnn3C(C)(C)C)N(Cc3ccco3)CC3CCCO3)c(=O)[nH]c12 (configuration not stated)	7
Cc1csc2nc(CCNS(=O)(=O)c3ccc4c(c3)OCCO4)cn12	77
O=C1Nc2ccccc2SC(c2ccccc2)C1O (configuration not stated)	46
C1=C(N2CCOCC2)/C(=C/c2nc3ccccc3[nH]2)CC1	41
COc1nc(-c2ccc(Cl)cc2)ccc1-c1noc(-c2ccco2)n1	14
O=C(Cc1cn2ccsc2n1)OCc1nc2ccccc2s1	18
Oc1ccccc1N=Nc1nc(-c2ccccc2)c(-c2ccccc2)[nH]1	27
CCN(c1ccccc1)S(=O)(=O)c1cc(C(=O)O)ccc1C	20

Compound	inhibition of ligand binding [%]
Cc1ccc(/C=c2\sc3nc(-c4ccco4)nn3c2=O)o1	26
C=C(C)CNC(=S)NNC(=O)CCn1c2cc(Cl)ccc2c2ccc(Cl)cc21	15
C[C@@H]1O[C@@H](Oc2c(-c3cc(O)c(O)c(O)c3)oc3cc(O)cc(O)c3c2=O)[C@H](O)[C@H](O)[C@H]1O	26
COc1ccc(C2=NN(C(=O)c3cccnc3)C(c3ccccc3)C2)cc1 (configuration not stated)	30
O=C(Cc1cccs1)Nc1ccc(-c2nnn(CC(=O)N3CCOCC3)n2)cc1	55
CCCNCC1COc2ccccc2O1 (configuration not stated)	21
COc1cc(NC(=O)c2cccs2)c(C(=O)OCC(=O)NCc2ccco2)cc1OC	20
Cc1c2cc(O)c(=O)cc-2oc2cc(O)c(O)cc12	51
COC(=O)c1c(NC(=O)Cc2cccs2)sc2c1CCCC2	70
Cc1ccc2c(c1)c(=O)c1c3n2CCN(C(=O)CCl)C3CC1 (configuration not stated)	26
O=C(OC1CCCCC1)c1ccc2c(c1)C1C=CCC1C(C(=O)O)N2 (configuration not stated)	14
COc1cccc(-c2nnc(NC(=O)Cc3cccs3)s2)c1	20
O=C(Nc1nc(-c2ccc(S(=O)(=O)N3CCOCC3)cc2)cs1)c1ccccc1	25
COc1cc(C(=O)Nc2nnc(-c3sccc3C)s2)cc(OC)c1OC	75
CC1(C)N=C(N)N=C(N)N1c1ccc(C(=O)O)cc1	21
COc1ccc2cc3c(N)nn(C(=O)Cc4ccc(Cl)cc4)c3nc2c1	16
Cc1cc(-c2nnc3sc(-c4ccc(Cl)cc4Cl)nn23)n[nH]1	53
CCC1(C)NC(=O)N(CC(=O)Nc2sc3c(c2C(N)=O)CCC3)C1=O (configuration not stated)	16
Cn1c(-c2ccc(N)cc2)nc2ccccc21	15

From PubChem BioAssay AID1211 (NMMLSC, 2008)
